Measurements from PubChem BioAssay (EPA / NIEHS).
“And” between values parts separate entries of the source, which are not always exact repeats. Equal entries are not always repeated. Results filed as inconclusive are left out. Some structures have more than one record in an assay (separate samples or runs), and their calls can disagree. The source made the active and inactive calls. Rule for the calls: active = hit-call score of the fitted dose curve at least 0.9, where 1 is the maximum; inconclusive = response in the unintended direction; inactive = score below 0.9.

These compounds were tested against Metabotropic glutamate receptor 1 (Rattus norvegicus) (UniProt P23385) (assay: NVS_GPCR_rmMGluR1: NovaScreen (NVS) G Protein-Coupled Receptor Assay for rat Glutamate Metabotropic Receptor 1 (MGluR1) (AID 2283305)).
Outline: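 Rat cerebellum membrane preparation, radioligand displacement binding read by filter-based scintillation counting 1 hour after dosing. Initial duplicate single-point screen at 25 uM, then concentration-response up to 50 uM; loss of signal versus DMSO baseline scored.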

Metabotropic glutamate receptor 1 (Rattus norvegicus), sequence (P23385 whole entry, looked up): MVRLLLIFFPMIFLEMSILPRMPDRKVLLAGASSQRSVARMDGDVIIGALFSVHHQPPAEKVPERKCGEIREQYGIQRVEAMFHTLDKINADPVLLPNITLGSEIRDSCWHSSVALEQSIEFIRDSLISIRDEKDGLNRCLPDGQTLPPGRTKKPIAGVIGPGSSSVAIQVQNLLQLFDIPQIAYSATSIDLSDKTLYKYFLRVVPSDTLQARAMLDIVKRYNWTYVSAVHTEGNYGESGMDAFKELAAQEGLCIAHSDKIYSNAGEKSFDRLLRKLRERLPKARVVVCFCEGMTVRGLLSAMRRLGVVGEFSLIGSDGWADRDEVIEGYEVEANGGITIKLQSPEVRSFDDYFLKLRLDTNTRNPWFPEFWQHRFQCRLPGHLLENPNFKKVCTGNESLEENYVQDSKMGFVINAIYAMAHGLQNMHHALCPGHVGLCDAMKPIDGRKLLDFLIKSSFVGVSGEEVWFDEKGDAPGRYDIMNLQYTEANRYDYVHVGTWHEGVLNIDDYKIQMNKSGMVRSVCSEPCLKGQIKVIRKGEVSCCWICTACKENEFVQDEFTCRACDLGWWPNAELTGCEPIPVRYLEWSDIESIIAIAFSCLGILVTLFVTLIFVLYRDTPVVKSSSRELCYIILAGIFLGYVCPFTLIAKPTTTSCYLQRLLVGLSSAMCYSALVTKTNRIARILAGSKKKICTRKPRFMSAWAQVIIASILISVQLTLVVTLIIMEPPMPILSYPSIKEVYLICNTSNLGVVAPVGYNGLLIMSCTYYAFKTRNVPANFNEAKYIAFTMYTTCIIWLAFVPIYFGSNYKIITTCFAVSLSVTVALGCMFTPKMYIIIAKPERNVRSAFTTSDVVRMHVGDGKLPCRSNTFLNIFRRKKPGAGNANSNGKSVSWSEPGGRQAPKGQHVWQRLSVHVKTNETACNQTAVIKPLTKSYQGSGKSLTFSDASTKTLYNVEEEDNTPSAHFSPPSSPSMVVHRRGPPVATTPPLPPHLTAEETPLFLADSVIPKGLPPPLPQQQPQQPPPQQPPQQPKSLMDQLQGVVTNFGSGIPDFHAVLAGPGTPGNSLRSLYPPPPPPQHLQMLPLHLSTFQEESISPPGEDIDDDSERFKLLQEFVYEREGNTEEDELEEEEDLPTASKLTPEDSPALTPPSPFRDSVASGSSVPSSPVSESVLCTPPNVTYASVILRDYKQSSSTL

SMILES	AC50	outcome
CCCCNC(=O)OCC#CI	19.2 µM (active) and 1.24 µM (active)	
Cc1c(F)c(F)c(COC(=O)C2C(/C=C(\Cl)C(F)(F)F)C2(C)C)c(F)c1F (configuration not stated)		inactive
COc1cnc(OC)n2nc(NS(=O)(=O)c3c(OCC(F)F)cccc3C(F)(F)F)nc12		inactive

These compounds were tested against Adra2b (gene 24174) (UniProt P19328) (assay: NVS_GPCR_rmAdra2B: NovaScreen (NVS) G Protein-Coupled Receptor Assay for hybird cells Adrenergic, Alpha 2B Receptor (Adra2B) (AID 2283306)).
Outline: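 Radioligand filter-binding assay on membrane proteins from neuroglioma/blastoma hybrid cells (rodent), 1 h after dosing; scintillation counting, loss of signal vs DMSO. Primary screen in duplicate at 25 uM, actives then run in concentration series.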

Adra2b (gene 24174), sequence (P19328 whole entry, looked up): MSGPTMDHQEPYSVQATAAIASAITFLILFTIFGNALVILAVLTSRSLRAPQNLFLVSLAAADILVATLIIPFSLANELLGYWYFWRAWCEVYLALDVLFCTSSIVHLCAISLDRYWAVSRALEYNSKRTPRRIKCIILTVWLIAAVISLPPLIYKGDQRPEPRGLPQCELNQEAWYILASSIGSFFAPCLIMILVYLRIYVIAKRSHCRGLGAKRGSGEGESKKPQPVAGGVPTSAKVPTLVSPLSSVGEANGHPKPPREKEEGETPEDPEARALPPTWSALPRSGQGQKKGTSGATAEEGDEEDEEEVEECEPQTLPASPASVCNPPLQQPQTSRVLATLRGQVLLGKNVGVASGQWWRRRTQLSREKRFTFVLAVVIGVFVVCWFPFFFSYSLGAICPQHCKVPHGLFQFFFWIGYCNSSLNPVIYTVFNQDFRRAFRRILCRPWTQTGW

SMILES	AC50
CCON=C(CC)C1=C(O)CC(c2c(C)cc(C)cc2C)CC1=O (configuration not stated)	2.7 µM (active)
O=C(Nc1ccccc1)Nc1ccnc(Cl)c1	8.91 µM (active)
Cc1ccc(-c2c(Cl)nc(C#N)n2S(=O)(=O)N(C)C)cc1	4.08 µM (active)
CC1COC(Cn2cncn2)(c2ccc(Oc3ccc(Cl)cc3)cc2Cl)O1 (configuration not stated)	4.59 µM (active)

Each compound was assayed against rat Neurotensin Receptor (NTS), Ntsr1 (gene 366274) (UniProt P20789) (assay: NVS_GPCR_rNTS: NovaScreen (NVS) G Protein-Coupled Receptor Assay for rat Neurotensin Receptor (NTS) (AID 2283308)).
Outline: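 Rat forebrain membranes; radioligand binding with competitive displacement, read by filter-based scintillation counting 1 h after dosing. Primary screen in duplicate at 25 uM; actives (e.g., 30% inhibition) rerun in concentration-response up to 50 uM, loss-of-signal versus DMSO.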

rat Neurotensin Receptor (NTS), Ntsr1 (gene 366274), sequence (P20789 whole entry, looked up): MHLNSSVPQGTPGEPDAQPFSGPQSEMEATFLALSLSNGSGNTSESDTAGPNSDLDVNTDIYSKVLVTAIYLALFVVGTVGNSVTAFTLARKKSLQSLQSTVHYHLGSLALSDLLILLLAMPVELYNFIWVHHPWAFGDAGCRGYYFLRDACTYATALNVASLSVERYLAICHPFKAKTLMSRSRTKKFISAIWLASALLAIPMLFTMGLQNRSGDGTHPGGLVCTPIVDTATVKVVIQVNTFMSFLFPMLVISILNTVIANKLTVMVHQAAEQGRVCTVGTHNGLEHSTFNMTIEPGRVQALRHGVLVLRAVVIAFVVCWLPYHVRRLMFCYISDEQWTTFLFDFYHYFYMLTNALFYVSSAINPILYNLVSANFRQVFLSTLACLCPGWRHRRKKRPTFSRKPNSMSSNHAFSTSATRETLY

SMILES	outcome
CCNc1nc(Cl)nc(NC(C)C)n1	inactive
COc1nc(C)nc(NC(=O)NS(=O)(=O)c2ccccc2Cl)n1	inactive
Cc1c(F)c(F)c(COC(=O)C2C(/C=C(\Cl)C(F)(F)F)C2(C)C)c(F)c1F (configuration not stated)	inactive
CNC(=S)S	inactive
COC(=O)C(C)Oc1ccc(Oc2ccc(Cl)cc2Cl)cc1 (configuration not stated)	inactive

What follows are compounds tested against rat Neurokinin-1 Receptor (NK1), Tacr1 (gene 24807) (UniProt P14600) (assay: NVS_GPCR_rNK1: NovaScreen (NVS) G Protein-Coupled Receptor Assay for rat Neurokinin-1 Receptor (NK1) (AID 2283309)).
Outline: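 Rat submaxillary gland membranes; radioligand displacement read by filter-based scintillation counting after 1 h. Primary screen in duplicate at 25 uM; actives retested in concentration series; loss of binding fitted versus DMSO.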

rat Neurokinin-1 Receptor (NK1), Tacr1 (gene 24807), sequence (P14600 whole entry, looked up): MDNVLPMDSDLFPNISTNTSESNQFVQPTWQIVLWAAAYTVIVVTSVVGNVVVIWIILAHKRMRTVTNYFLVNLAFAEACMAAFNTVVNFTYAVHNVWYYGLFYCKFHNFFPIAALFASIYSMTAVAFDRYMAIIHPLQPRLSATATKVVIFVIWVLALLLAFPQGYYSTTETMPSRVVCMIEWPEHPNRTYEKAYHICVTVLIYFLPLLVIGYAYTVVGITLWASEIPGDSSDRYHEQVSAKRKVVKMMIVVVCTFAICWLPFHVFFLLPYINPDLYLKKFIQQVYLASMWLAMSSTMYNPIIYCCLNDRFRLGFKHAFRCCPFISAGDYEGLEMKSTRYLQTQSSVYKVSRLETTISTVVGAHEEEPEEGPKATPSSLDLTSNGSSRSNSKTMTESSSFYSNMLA

SMILES	outcome	AC50
COc1ccc(C(c2ccc(OC)cc2)C(Cl)(Cl)Cl)cc1	inactive	
COc1nc(C)nc(NC(=O)NS(=O)(=O)c2ccccc2CCC(F)(F)F)n1	inactive	
C=CCC1=C(C)[C@@H](OC(=O)[C@@H]2[C@@H](C=C(C)C)C2(C)C)CC1=O		39.1 µM (active)
CO/C=C(/C(=O)OC)c1ccccc1Oc1cc(Oc2ccccc2C#N)ncn1	inactive	
COC(=O)C(C)Oc1ccc(Oc2ccc(Cl)cc2Cl)cc1 (configuration not stated)	inactive	
CC1COC(Cn2cncn2)(c2ccc(Oc3ccc(Cl)cc3)cc2Cl)O1 (configuration not stated)	inactive	

These compounds were tested against rat Neurokinin-3 Receptor (NK3), Tacr3 (gene 24808) (UniProt P16177) (assay: NVS_GPCR_rNK3: NovaScreen (NVS) G Protein-Coupled Receptor Assay for rat Neurokinin-3 Receptor (NK3) (AID 2283310)).
Outline: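 Rat cortical membranes; radioligand binding with filtration and scintillation counting, 2 h after dosing. Primary screen in duplicate at 25 uM, then concentration-response up to 50 uM; loss of binding signal relative to DMSO.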

rat Neurokinin-3 Receptor (NK3), Tacr3 (gene 24808), sequence (P16177 whole entry, looked up): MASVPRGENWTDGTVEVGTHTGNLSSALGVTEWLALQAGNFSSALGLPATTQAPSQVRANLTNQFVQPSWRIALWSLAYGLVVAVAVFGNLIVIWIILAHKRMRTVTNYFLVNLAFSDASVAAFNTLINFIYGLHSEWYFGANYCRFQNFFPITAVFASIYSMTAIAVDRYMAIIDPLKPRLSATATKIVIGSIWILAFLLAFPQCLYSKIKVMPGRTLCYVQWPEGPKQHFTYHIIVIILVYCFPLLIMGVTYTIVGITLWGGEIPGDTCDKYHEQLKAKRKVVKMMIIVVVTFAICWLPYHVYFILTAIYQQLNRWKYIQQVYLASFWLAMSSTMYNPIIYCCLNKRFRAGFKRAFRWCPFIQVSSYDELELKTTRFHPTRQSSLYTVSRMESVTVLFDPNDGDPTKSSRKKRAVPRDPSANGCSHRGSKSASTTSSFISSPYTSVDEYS

SMILES	AC50	outcome
CS/C(C)=N/OC(=O)N(C)SN(C)C(=O)O/N=C(\C)SC	2.97 µM (active)	
C=CCC1=C(C)C(OC(=O)C2C(C=C(C)C)C2(C)C)CC1=O (configuration not stated)		inactive
CNC(=S)S		inactive

What follows are compounds tested against rat Opioid Receptor, Non-selective Sodium (Na+) Binding, Oprm1 (gene 25601) (UniProt P33535) (assay: NVS_GPCR_rOpiate_NonSelectiveNa: NovaScreen (NVS) G Protein-Coupled Receptor Assay for rat Opioid Receptor, Non-selective Sodium (Na+) Binding (AID 2283311)).
Outline: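 Rat forebrain membranes, radioligand displacement with filter scintillation counting, 1.5 h incubation. Screened in duplicate at 25 µM; hits then run in concentration-response up to 50 µM; loss of binding fitted versus DMSO.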

rat Opioid Receptor, Non-selective Sodium (Na+) Binding, Oprm1 (gene 25601), sequence (P33535 whole entry, looked up): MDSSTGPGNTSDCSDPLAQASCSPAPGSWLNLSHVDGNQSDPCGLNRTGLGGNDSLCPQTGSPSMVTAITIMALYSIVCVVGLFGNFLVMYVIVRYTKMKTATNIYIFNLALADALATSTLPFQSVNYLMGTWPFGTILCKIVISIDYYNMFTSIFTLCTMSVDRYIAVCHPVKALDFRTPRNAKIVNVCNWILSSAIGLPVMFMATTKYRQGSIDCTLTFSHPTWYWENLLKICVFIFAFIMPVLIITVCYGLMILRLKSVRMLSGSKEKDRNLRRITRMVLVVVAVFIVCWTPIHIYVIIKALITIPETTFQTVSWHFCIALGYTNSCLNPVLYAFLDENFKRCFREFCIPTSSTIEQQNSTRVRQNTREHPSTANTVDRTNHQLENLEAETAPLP

SMILES	outcome	AC50
COc1nc(C)nc(NC(=O)NS(=O)(=O)c2ccccc2CCC(F)(F)F)n1	inactive	
COC(=O)C=C(C)OP(=O)(OC)OC	inactive	
COP(=S)(OC)Oc1nc(Cl)c(Cl)cc1Cl	inactive	
CO/C=C(/C(=O)OC)c1ccccc1Oc1cc(Oc2ccccc2C#N)ncn1	inactive	12.6 µM (active)
CCCC1COC(Cn2cncn2)(c2ccc(Cl)cc2Cl)O1 (configuration not stated)		25 µM (active)
